In PubChem BioAssay (EPA / NIEHS):
Activity calls are given as the source filed them. How the source made its calls: active means hit-call score of the fitted dose curve at least 0.9, where 1 is the maximum; inactive means score below 0.9.

How the values were obtained:
[1] = ATG_CRE_CIS: Attagene CIS-FACTORIAL HepG2 Assay for human cAMP Responsive Element (CRE) binding protein 3 (AID 2282926); details: HepG2 CRE cis-reporter, Attagene multiplexed mRNA; actives raise or lower the signal
Outline: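 Multiplexed transcription-unit reporters transfected into HepG2; 24 h dosing; RT-PCR/capillary electrophoresis fluorescence read-out; bidirectional fit vs DMSO.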

[2] = molecular target: CCAAT/enhancer-binding protein beta (Homo sapiens) (UniProt P17676); assay: ATG_C_EBP_CIS: Attagene CIS-FACTORIAL HepG2 Assay for human CCAAT/Enhancer Binding Protein (C/EBP) beta (AID 2282927); details: HepG2 Attagene cis-factorial transcription factor reporter; actives raise or lower the signal
Outline: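 RT-PCR/capillary electrophoresis fluorescence of reporter mRNA, 24 h post-dose, in HepG2 cells carrying transfected cis-promoter reporter units. Bidirectional curve fitting against DMSO baseline captures gain or loss of signal.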

[3] = ATG_CMV_CIS: Attagene CIS-FACTORIAL HepG2 Assay for human CMV (Internal Marker) (AID 2282928); details: HepG2 CMV promoter reporter, transcription factor profiling; actives raise or lower the signal;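 further: endpoint acts as a background internal control marker rather than a target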
Outline: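 HepG2 cells transiently transfected with multiple cis-regulated reporter units; 24 h compound exposure. Reporter mRNA quantified by RT-PCR, 6-FAM primer-extension labeling, HpaI digestion and capillary electrophoresis; bidirectional fitting against DMSO baseline.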

[4] = molecular target: Aryl hydrocarbon receptor (Homo sapiens) (UniProt P35869); assay: ATG_Ahr_CIS: Attagene CIS-FACTORIAL HepG2 Assay for human Aryl Hydrocarbon Receptor (Ahr) (AID 2282930); details: HepG2 AhR cis-factorial reporter transcription; actives raise or lower the signal
Outline: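 HepG2 cells transiently transfected with cis-element-driven multiplexed reporter transcription units; endogenous transcription factor activity measured as reporter mRNA 24 h after dosing. RT-PCR, 6-FAM labelling, HpaI digestion, capillary electrophoresis; bidirectional fitting versus DMSO baseline.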

[5] = ATG_AP_1_CIS: Attagene CIS-FACTORIAL HepG2 Assay for human Activator Protein 1 (AP-1) (AID 2282931); details: HepG2 Attagene cis-factorial AP-1 reporter mRNA; actives raise or lower the signal
Outline: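 Endogenous transcription-factor activity in human HepG2 liver cells is read through a cis-promoter reporter transcript, sampled 24 h after dosing. Detection uses RT-PCR with capillary electrophoresis; values come from bidirectional fitting relative to DMSO.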

[6] = ATG_AP_2_CIS: Attagene CIS-FACTORIAL HepG2 Assay for human Activator Protein 2 (AP-2) (AID 2282932); details: HepG2 AP-2 cis-reporter, Attagene transcription factor profiling; actives raise or lower the signal
Outline: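 HepG2 cells were transiently transfected with multiple cis-promoter reporter transcription units and dosed for 24 h. Reporter mRNA was measured by RT-PCR with capillary electrophoresis fluorescence; bidirectional fits relative to DMSO baseline.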

[7] = ATG_BRE_CIS: Attagene CIS-FACTORIAL HepG2 Assay for human Bone Morphogenetic Protein (BMP) Response Element (BRE) (AID 2282933); details: HepG2 BMP response element reporter, Attagene transcription factor profiling; actives raise or lower the signal
Outline: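 A HepG2 multiplex reporter system measured inducible reporter mRNA 24 h post-dosing. Detection: RT-PCR, 6-FAM primer extension, HpaI digestion, capillary electrophoresis. Activity fitted bidirectionally relative to DMSO.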

[8] = molecular target: Retinoic acid receptor alpha (Homo sapiens) (UniProt P10276); assay: ATG_DR5_RAR_CIS: Attagene CIS-FACTORIAL HepG2 Assay for human Retinoic Acid Receptor Alpha (RARE), DR5 submotif (AID 2282934); details: HepG2 Attagene cis-factorial RARE DR5 reporter, mRNA; actives raise or lower the signal
Outline: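 HepG2 cells transiently transfected with multiplexed reporter units under cis (DR5 RARE) promoters, so endogenous transcription factor activity is measured. After 24 h compound exposure, reporter mRNA is quantified by RT-PCR with fluorescent labelling and capillary electrophoresis; bidirectional fitting versus DMSO.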

[9] = molecular target: Transcription factor E2F1 (Homo sapiens) (UniProt Q01094); assay: ATG_E2F_CIS: Attagene CIS-FACTORIAL HepG2 Assay for human E2F Transcription Factor 1 (AID 2282935); details: HepG2 Attagene cis-reporter, E2F reporter RNA transcripts; actives raise or lower the signal
Outline: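 HepG2 cells transiently transfected with multiplexed cis-element reporter units, dosed for 24 h. Reporter mRNA measured by RT-PCR, 6-FAM primer-extension labeling, HpaI digestion and capillary electrophoresis; bidirectional fit versus DMSO baseline.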

[10] = ATG_E_Box_CIS: Attagene CIS-FACTORIAL HepG2 Assay for human Enhancer Box (E-box) (AID 2282936); details: HepG2 E-box cis-reporter transcription, actives raise or lower the signal
Outline: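 HepG2 cells transiently transfected with multiplexed cis-element reporter units sensing endogenous transcription factor activity; 24 h compound exposure. Reporter mRNA measured by RT-PCR, 6-FAM primer extension, HpaI digestion and capillary electrophoresis; bidirectional fit versus DMSO.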

[11] = ATG_M_61_CIS: Attagene CIS-FACTORIAL HepG2 Assay for M61 Transcription Factor (Internal Marker) (AID 2282937); details: HepG2 Attagene CIS-FACTORIAL M61 internal marker reporter; actives raise or lower the signal
Outline: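 Cells were transfected with reporter units under cis-regulatory promoters, treated with chemicals for 24 h, then lysed for RNA. Reporter transcripts were quantified by RT-PCR and capillary electrophoresis, and activity was fitted bidirectionally against DMSO.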

[12] = ATG_EGR_CIS: Attagene CIS-FACTORIAL HepG2 Assay for human Early Growth Response 1 (EGR1) (AID 2282938); details: HepG2 Attagene CIS-FACTORIAL EGR reporter mRNA; actives raise or lower the signal
Outline: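 Endogenous TF activity in HepG2 liver cells was gauged through cis-promoter reporter constructs transiently transfected. After 24 h dosing, reporter mRNA was quantified by RT-PCR and capillary electrophoresis, and curves fitted in both directions versus DMSO.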

[13] = ATG_M_19_CIS: Attagene CIS-FACTORIAL HepG2 Assay for M19 Transcription Factor (Internal Marker) (AID 2282939); details: HepG2 Attagene CIS-FACTORIAL M19 internal marker reporter; actives raise or lower the signal
Outline: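 Chemical-treated HepG2 (24 h) with MRTU constructs; reporter transcripts detected by fluorescent RT-PCR fragment analysis on capillary electrophoresis. Internal background marker, DMSO as baseline.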

[14] = ATG_ERE_CIS: Attagene CIS-FACTORIAL HepG2 Assay for Estrogen Response Element (ERE) (AID 2282940); details: HepG2 ERE cis-reporter, Attagene RNA transcript; actives raise or lower the signal
Outline: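 Human liver cells (HepG2) bearing transiently transfected, promoter-regulated reporter units were exposed 24 h. Reporter mRNA induction was detected by capillary electrophoresis of labelled RT-PCR products and fitted bidirectionally to DMSO.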

[15] = ATG_Ets_CIS: Attagene CIS-FACTORIAL HepG2 Assay for human Erythroblast Transformation Specific (ETS) (AID 2282941); details: HepG2 ETS cis-reporter transcription, actives raise or lower the signal
Outline: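 HepG2 cells transiently transfected with cis-promoter reporter transcription units were dosed for 24 h; reporter mRNA was measured by RT-PCR, 6-FAM primer extension, HpaI digestion and capillary electrophoresis, with bidirectional fitting against DMSO baseline.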

[16] = molecular target: Hepatocyte nuclear factor 3-beta (Homo sapiens) (UniProt Q9Y261); assay: ATG_FoxA2_CIS: Attagene CIS-FACTORIAL HepG2 Assay for human Forkhead box A2 (FOXA2) (AID 2282942); details: HepG2 cis-reporter transcription factor activity, 24 h; actives raise or lower the signal
Outline: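 Endogenous transcription factor activity was read in HepG2 cells carrying transiently transfected cis-promoter reporter units. After 24 h dosing, reporter mRNA was quantified by RT-PCR and capillary electrophoresis, and values fitted bidirectionally versus DMSO.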

[17] = ATG_FoxO_CIS: Attagene CIS-FACTORIAL HepG2 Assay for human Forkhead box O (FoxO) (AID 2282943); details: HepG2 Attagene cis-reporter, FoxO element, mRNA; actives raise or lower the signal
Outline: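 HepG2 cells transiently transfected with cis-promoter-driven multiple reporter transcription units; 24 h after chemical dosing, reporter mRNA quantified by RT-PCR, fluorescent primer extension, HpaI digestion and capillary electrophoresis. Bidirectional fitting versus DMSO baseline.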

[18] = ATG_GATA_CIS: Attagene CIS-FACTORIAL HepG2 Assay for human GATA Binding Protein (AID 2282944); details: HepG2 GATA cis-element reporter, Attagene multiplex mRNA; actives raise or lower the signal
Outline: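 Transfected cis-reporter HepG2 cells were treated with chemicals for 24 hours. Total RNA was then converted to cDNA, amplified with reporter-specific primers and analysed by fluorescent capillary electrophoresis, using DMSO-treated wells as baseline.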

[19] = ATG_GLI_CIS: Attagene CIS-FACTORIAL HepG2 Assay for human Zinc Finger Protein GLI1 (AID 2282945); details: HepG2, Attagene cis-factorial reporter mRNA, GLI element; actives raise or lower the signal
Outline: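 HepG2 cells transiently transfected with cis-promoter multiplexed reporter units report endogenous transcription factor activity. After 24 h chemical exposure, reporter mRNA was quantified by RT-PCR, 6-FAM labelling, HpaI digestion and capillary electrophoresis, with bidirectional fitting against DMSO.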

[20] = ATG_DR4_LXR_CIS: Attagene CIS-FACTORIAL HepG2 Assay for human Liver X Receptor (LXR), DR4 submotif (AID 2282929); details: HepG2 Attagene DR4 cis-reporter, mRNA transcription; actives raise or lower the signal
Outline: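 Cells were transfected with multiple reporter transcription units, exposed to chemicals for 24 hours, then lysed for RNA. Reporter mRNA induction was measured by RT-PCR with capillary electrophoresis detection and fitted in both directions relative to DMSO.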

Measured: AC50

Hepatocyte nuclear factor 3-beta (Homo sapiens), sequence (Q9Y261 whole entry, looked up): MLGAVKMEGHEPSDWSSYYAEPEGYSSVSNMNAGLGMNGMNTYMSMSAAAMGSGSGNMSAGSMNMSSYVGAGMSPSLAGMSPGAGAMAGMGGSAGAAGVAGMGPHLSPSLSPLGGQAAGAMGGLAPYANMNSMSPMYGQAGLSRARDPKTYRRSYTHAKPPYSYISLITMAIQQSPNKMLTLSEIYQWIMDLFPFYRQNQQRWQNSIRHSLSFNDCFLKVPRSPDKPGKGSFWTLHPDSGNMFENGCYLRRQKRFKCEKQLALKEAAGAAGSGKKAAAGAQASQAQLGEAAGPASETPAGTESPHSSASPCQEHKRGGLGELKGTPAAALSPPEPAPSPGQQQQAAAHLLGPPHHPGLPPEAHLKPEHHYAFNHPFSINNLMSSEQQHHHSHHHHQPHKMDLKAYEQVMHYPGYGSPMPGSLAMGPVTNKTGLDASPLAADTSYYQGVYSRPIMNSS
Retinoic acid receptor alpha (Homo sapiens), sequence (P10276 whole entry, looked up): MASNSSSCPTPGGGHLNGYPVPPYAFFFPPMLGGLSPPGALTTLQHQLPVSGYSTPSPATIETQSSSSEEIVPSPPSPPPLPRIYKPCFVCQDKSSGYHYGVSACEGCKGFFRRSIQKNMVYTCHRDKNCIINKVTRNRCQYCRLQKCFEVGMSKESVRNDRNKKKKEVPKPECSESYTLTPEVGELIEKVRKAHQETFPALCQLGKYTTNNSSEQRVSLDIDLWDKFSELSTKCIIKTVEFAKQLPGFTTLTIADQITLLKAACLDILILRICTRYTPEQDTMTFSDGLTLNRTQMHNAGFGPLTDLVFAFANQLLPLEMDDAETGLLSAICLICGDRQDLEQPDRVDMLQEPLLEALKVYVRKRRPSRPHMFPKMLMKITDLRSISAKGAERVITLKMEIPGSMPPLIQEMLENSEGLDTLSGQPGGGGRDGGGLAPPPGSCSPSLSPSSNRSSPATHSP
Transcription factor E2F1 (Homo sapiens), sequence (Q01094 whole entry, looked up): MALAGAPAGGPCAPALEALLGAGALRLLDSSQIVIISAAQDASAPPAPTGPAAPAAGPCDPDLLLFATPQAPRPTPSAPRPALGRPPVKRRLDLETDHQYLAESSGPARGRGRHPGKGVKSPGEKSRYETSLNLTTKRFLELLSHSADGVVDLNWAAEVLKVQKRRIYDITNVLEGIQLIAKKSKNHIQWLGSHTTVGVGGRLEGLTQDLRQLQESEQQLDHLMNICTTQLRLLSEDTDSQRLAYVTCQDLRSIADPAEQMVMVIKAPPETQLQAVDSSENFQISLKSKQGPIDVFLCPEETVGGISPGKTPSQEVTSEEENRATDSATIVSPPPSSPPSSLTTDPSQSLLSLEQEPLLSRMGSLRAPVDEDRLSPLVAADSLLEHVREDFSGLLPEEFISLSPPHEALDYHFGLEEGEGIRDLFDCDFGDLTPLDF
CCAAT/enhancer-binding protein beta (Homo sapiens), sequence (P17676 whole entry, looked up): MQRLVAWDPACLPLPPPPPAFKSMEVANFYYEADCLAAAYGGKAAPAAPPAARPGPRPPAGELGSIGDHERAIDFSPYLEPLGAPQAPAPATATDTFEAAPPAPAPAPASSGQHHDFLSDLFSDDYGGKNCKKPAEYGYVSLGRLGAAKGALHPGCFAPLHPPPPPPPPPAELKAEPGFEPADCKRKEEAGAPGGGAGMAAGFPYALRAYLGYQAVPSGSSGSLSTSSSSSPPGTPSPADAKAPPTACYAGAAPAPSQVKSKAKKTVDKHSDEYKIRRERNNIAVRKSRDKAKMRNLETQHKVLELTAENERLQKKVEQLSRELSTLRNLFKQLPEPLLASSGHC
Aryl hydrocarbon receptor (Homo sapiens), sequence (P35869 whole entry, looked up): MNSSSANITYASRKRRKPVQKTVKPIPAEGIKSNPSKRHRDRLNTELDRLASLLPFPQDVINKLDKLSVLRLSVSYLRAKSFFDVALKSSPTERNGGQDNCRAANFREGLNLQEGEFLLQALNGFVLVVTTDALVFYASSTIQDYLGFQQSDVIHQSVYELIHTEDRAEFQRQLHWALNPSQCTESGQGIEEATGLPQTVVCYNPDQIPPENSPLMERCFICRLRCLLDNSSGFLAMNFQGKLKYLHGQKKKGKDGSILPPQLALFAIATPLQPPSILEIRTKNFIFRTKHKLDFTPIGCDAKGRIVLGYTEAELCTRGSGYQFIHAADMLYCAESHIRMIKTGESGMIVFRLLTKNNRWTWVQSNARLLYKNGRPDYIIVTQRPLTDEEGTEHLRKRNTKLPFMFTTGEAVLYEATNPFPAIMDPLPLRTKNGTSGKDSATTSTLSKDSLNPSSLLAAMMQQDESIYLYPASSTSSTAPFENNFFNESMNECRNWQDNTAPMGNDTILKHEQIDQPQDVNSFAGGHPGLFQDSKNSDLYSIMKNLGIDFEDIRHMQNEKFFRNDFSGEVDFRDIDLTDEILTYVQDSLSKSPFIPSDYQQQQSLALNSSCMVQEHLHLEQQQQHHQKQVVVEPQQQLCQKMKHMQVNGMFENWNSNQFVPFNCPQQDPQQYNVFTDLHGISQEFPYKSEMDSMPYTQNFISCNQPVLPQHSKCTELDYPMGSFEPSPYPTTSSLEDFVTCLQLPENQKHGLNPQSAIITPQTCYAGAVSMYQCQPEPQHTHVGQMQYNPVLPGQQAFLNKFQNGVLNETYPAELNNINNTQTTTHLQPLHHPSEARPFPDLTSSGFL

CNC(=S)NN
inactive: [1] | [2] | [3] | [4] | [5] | [6] | [7] | [8] | [9] | [10] | [11] | [12] | [13] | [14] | [15] | [16] | [17] | [18] | [19]

CC1=NN(c2cc(S(=O)(=O)O)ccc2Cl)C(=O)C1N=Nc1ccccc1 (stereo not given)
active: [4] 541 nM
inactive: [1] | [2] | [3] | [5] | [6] | [7] | [8] | [9] | [10] | [12] | [13] | [14] | [15] | [16] | [17] | [18] | [19]

Cn1c([N+](=O)[O-])cnc1COC(N)=O
inactive: [1] | [2] | [3] | [4] | [5] | [6] | [7] | [8] | [9] | [10] | [11] | [12] | [13] | [14] | [15] | [16] | [17] | [18] | [19]

CC(C)=CCC/C(C)=C\C#N
inactive: [1] | [2] | [3] | [4] | [5] | [6] | [7] | [8] | [9] | [10] | [11] | [13] | [14] | [15] | [16] | [17] | [19]

CN1C(=O)N(C)C(O)C1O (stereo not given)
inactive: [1] | [2] | [3] | [20] | [6] | [7] | [8] | [9] | [10] | [12] | [13] | [14] | [15] | [16] | [17] | [18] | [19]

CC(C)c1ccc(C=O)cc1
inactive: [1] | [2] | [3] | [20] | [5] | [6] | [7] | [8] | [9] | [11] | [12] | [13] | [14] | [15] | [16] | [17] | [18] | [19]

NC(=O)c1ccccc1O
inactive: [1] | [2] | [3] | [4] | [5] | [7] | [8] | [9] | [10] | [11] | [12] | [13] | [14] | [16] | [17] | [18] | [19]
